Laboratory results taken from the supplement of paper PMC7156485.
± gives the standard deviation of the averaged measurements.

Experiments:
Conditions in all cases: concentration: 10 µM; 24 h
HCC1569 [1] = assay: cell number relative to DMSO (% of DMSO); higher = more cells (less growth inhibition / toxicity)
Procedure, shortened: (§1)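 Cell number or H1.0 nuclear intensity appears as percent of the plate control, based on the median of replicates. Measurements came from HCC1569 and TDF cells exposed in triplicate to compounds at 10 µM for 24 h at 37 °C, then imaged in six fields per well at ×10. Positional effects were smoothed out of HCC1569 values.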

TDF [2] = assay: as above
Procedure, shortened: as §1

TDF [3] = assay: H1.0 immunofluorescence intensity relative to DMSO (% of DMSO); higher = stronger H1.0 induction, active = 120 or more
Procedure, shortened: as §1

HCC1569 [4] = assay: H1.0 immunofluorescence intensity relative to DMSO (% of DMSO); higher = stronger H1.0 induction, active = 140 or more
Procedure, shortened: as §1
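For H1.0 immunofluorescence intensity relative to DMSO in this document: TDF is a line of transformed human dermal fibroblasts of mesenchymal origin.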
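For cell number relative to DMSO in this document: TDF denotes transformed human dermal fibroblasts of mesenchymal origin.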

Structure (SMILES): N[C@@H](CC(=O)O)C(=O)O [L-Aspartic acid]
- cell number (HCC1569 [1]): 104
- cell number (TDF [2]): 108
- H1.0 immunofluorescence intensity (TDF [3]): 88.5 (inactive)
- H1.0 immunofluorescence intensity (HCC1569 [4]): 93.2 (inactive)

Structure (SMILES): O=C([O-])CCC(NC(=O)c1ccccc1C(=O)[O-])C(=O)[O-].[Na+].[Na+].[Na+] [Phthalamoyl-L-glutamic acid trisodium]
- cell number (HCC1569 [1]): 61.8
- cell number (TDF [2]): 103
- H1.0 immunofluorescence intensity (TDF [3]): 89.2 (inactive)
- H1.0 immunofluorescence intensity (HCC1569 [4]): 170 (active)

Structure (SMILES): O=C(Nc1c(Cl)cncc1Cl)c1ccc(OC(F)F)c(OCC2CC2)c1
- cell number (HCC1569 [1]): 99.9
- cell number (TDF [2]): 92.1
- H1.0 immunofluorescence intensity (TDF [3]): 95.6 (inactive)
- H1.0 immunofluorescence intensity (HCC1569 [4]): 101 (inactive)

Structure (SMILES): CCC(C)C(O)C(C)C(=O)C(C)C=C(C)CC(C)C1OC(=O)C1CC (configuration not stated) [Ebelactone B]
- cell number (HCC1569 [1]): 102
- cell number (TDF [2]): 104
- H1.0 immunofluorescence intensity (TDF [3]): 99.9 (inactive)
- H1.0 immunofluorescence intensity (HCC1569 [4]): 89.2 (inactive)

Structure (SMILES): COC1CC(OC2C(C)C(=O)OC(C)C(C)C(OC(C)=O)C(C)C(=O)C3(CO3)CC(C)C(OC3OC(C)CC(N(C)C)C3OC(C)=O)C2C)OC(C)C1OC(C)=O (configuration not stated) [Troleandomycin]
- cell number (HCC1569 [1]): 102 ± 2.6
- cell number (TDF [2]): 108.1 ± 0.42
- H1.0 immunofluorescence intensity (TDF [3]): 97.2 (inactive)
- H1.0 immunofluorescence intensity (HCC1569 [4]): 94.6 (inactive)

Structure (SMILES): CN(C)C(=N)N=C(N)N [Metformin]
- cell number (HCC1569 [1]): 100
- cell number (TDF [2]): 94
- H1.0 immunofluorescence intensity (TDF [3]): 95.9 (inactive)
- H1.0 immunofluorescence intensity (HCC1569 [4]): 101 (inactive)

Structure (SMILES): CC(C)NCC(O)c1ccc(NS(C)(=O)=O)cc1.Cl (racemic)
- cell number (HCC1569 [1]): 108
- cell number (TDF [2]): 100
- H1.0 immunofluorescence intensity (TDF [3]): 92.6 (inactive)
- H1.0 immunofluorescence intensity (HCC1569 [4]): 99.1 (inactive)

Structure (SMILES): O=C(c1ccccc1)c1ccc(N2CCOCC2)cc1O [DNA-PK Inhibitor V]
- cell number (HCC1569 [1]): 94.7
- cell number (TDF [2]): 95.7
- H1.0 immunofluorescence intensity (TDF [3]): 91.7 (inactive)
- H1.0 immunofluorescence intensity (HCC1569 [4]): 109 (inactive)

Structure (SMILES): COc1ccc(COc2ccc(Cc3cnc(N)nc3N)cc2OC)cc1 [cFMS Receptor Tyrosine Kinase Inhibitor]
- cell number (HCC1569 [1]): 100
- cell number (TDF [2]): 93.7
- H1.0 immunofluorescence intensity (TDF [3]): 98.1 (inactive)
- H1.0 immunofluorescence intensity (HCC1569 [4]): 130 (inactive)

Structure (SMILES): CCCCCC(O)CC(=O)CCc1ccc(O)c(OC)c1 (configuration not stated) [Gingerol]
- cell number (HCC1569 [1]): 99.3
- cell number (TDF [2]): 97.2
- H1.0 immunofluorescence intensity (TDF [3]): 92.9 (inactive)
- H1.0 immunofluorescence intensity (HCC1569 [4]): 85.8 (inactive)

Structure (SMILES): COc1ccc(-c2cc(=O)c3c(O)cc(O)cc3o2)cc1 [Acacetine]
- cell number (HCC1569 [1]): 98.4
- cell number (TDF [2]): 95.3
- H1.0 immunofluorescence intensity (TDF [3]): 100 (inactive)
- H1.0 immunofluorescence intensity (HCC1569 [4]): 90.7 (inactive)

Structure (SMILES): Cn1c(=O)c2[nH]c(C3CCCC3)nc2n(C)c1=O [8-Cyclopentyl-1,3-dimethylxanthine]
- cell number (HCC1569 [1]): 97.7
- cell number (TDF [2]): 99.4
- H1.0 immunofluorescence intensity (TDF [3]): 98.6 (inactive)
- H1.0 immunofluorescence intensity (HCC1569 [4]): 102 (inactive)

Structure (SMILES): Nc1ccn(C2CCC(CO)O2)c(=O)n1 (configuration not stated) [2',3'-dideoxycytidine]
- cell number (HCC1569 [1]): 99.7
- cell number (TDF [2]): 102
- H1.0 immunofluorescence intensity (TDF [3]): 89.2 (inactive)
- H1.0 immunofluorescence intensity (HCC1569 [4]): 87.7 (inactive)

Structure (SMILES): Cc1ccc(NC2=CC(=O)c3sc(C)nc3C2=O)cc1 [Cdk4 Inhibitor III]
- cell number (HCC1569 [1]): 26.6
- cell number (TDF [2]): 12
- H1.0 immunofluorescence intensity (TDF [3]): 132 (active)
- H1.0 immunofluorescence intensity (HCC1569 [4]): 105 (inactive)

Structure (SMILES): COc1ccccc1N1CCN(CCCCNC(=O)c2ccc3ccccc3c2)CC1
- cell number (HCC1569 [1]): 99.1
- cell number (TDF [2]): 111
- H1.0 immunofluorescence intensity (TDF [3]): 106 (inactive)
- H1.0 immunofluorescence intensity (HCC1569 [4]): 97.4 (inactive)

Structure (SMILES): C[N+](C)(C)CCO.[Br-] [Choline bromide]
- cell number (HCC1569 [1]): 104
- cell number (TDF [2]): 108
- H1.0 immunofluorescence intensity (TDF [3]): 96.9 (inactive)
- H1.0 immunofluorescence intensity (HCC1569 [4]): 98 (inactive)

Structure (SMILES): CN=C(NC#N)Nc1ccc(C2=NNC(=O)CC2C)cc1 (configuration not stated) [Siguazodan]
- cell number (HCC1569 [1]): 103
- cell number (TDF [2]): 104
- H1.0 immunofluorescence intensity (TDF [3]): 95.4 (inactive)
- H1.0 immunofluorescence intensity (HCC1569 [4]): 115 (inactive)

Structure (SMILES): C=C1C(=O)C23C(O)C1CCC2C12COC3(O)C(O)C1C(C)(C)CCC2O (configuration not stated) [Oridonin]
- cell number (HCC1569 [1]): 80.4
- cell number (TDF [2]): 110
- H1.0 immunofluorescence intensity (TDF [3]): 93 (inactive)
- H1.0 immunofluorescence intensity (HCC1569 [4]): 111 (inactive)

Structure (SMILES): CC(O)C(O)C1CNc2[nH]c(N)nc(=O)c2N1.Cl.Cl [(6R)-5,6,7,8-Tetrahydro-L-biopterin hydrochloride]
- cell number (HCC1569 [1]): 105
- cell number (TDF [2]): 110
- H1.0 immunofluorescence intensity (TDF [3]): 89.2 (inactive)
- H1.0 immunofluorescence intensity (HCC1569 [4]): 103 (inactive)

Structure (SMILES): CC(=O)OCC1=C(C(=O)[O-])N2C(=O)C(NC(=O)Cc3cccs3)C2SC1.[Na+] (configuration not stated) [Cephalothin sodium]
- cell number (HCC1569 [1]): 100
- cell number (TDF [2]): 113
- H1.0 immunofluorescence intensity (TDF [3]): 89.4 (inactive)
- H1.0 immunofluorescence intensity (HCC1569 [4]): 89.2 (inactive)

Structure (SMILES): CC(C)c1cc(C(C)C)c(CC(=O)NS(=O)(=O)Oc2c(C(C)C)cccc2C(C)C)c(C(C)C)c1
- cell number (HCC1569 [1]): 94.4
- cell number (TDF [2]): 103
- H1.0 immunofluorescence intensity (TDF [3]): 89.8 (inactive)
- H1.0 immunofluorescence intensity (HCC1569 [4]): 110 (inactive)

Structure (SMILES): Cn1c(=O)c2[nH]cnc2n(C)c1=O.Cn1c(=O)c2[nH]cnc2n(C)c1=O.NCCN [Aminophylline ethylenediamine]
- cell number (HCC1569 [1]): 103
- cell number (TDF [2]): 102
- H1.0 immunofluorescence intensity (TDF [3]): 98.7 (inactive)
- H1.0 immunofluorescence intensity (HCC1569 [4]): 93.8 (inactive)

Structure (SMILES): C=CCCCCCCCCCC(=O)O [11-Dodecenoic acid]
- cell number (HCC1569 [1]): 97.4
- cell number (TDF [2]): 98.7
- H1.0 immunofluorescence intensity (TDF [3]): 102 (inactive)
- H1.0 immunofluorescence intensity (HCC1569 [4]): 103 (inactive)
